High-throughput results as filed in PubChem BioAssay.
Sampled rows, rich in hits. Any-hit rate of the full collection: about 2.4%.
D2 PAM-1 – potentiates the human D2 dopamine receptor allosterically. P14416. DiscoveRx D2 beta-arrestin cells, luminescence, 90 min; 100% = 57 uM dopamine signal. potentiation, % (test concentration not listed). 360,000 compounds, 0.23% hits. AID 624464; in the data active = potentiation above about 50%
Target sequence (P14416 whole entry, looked up): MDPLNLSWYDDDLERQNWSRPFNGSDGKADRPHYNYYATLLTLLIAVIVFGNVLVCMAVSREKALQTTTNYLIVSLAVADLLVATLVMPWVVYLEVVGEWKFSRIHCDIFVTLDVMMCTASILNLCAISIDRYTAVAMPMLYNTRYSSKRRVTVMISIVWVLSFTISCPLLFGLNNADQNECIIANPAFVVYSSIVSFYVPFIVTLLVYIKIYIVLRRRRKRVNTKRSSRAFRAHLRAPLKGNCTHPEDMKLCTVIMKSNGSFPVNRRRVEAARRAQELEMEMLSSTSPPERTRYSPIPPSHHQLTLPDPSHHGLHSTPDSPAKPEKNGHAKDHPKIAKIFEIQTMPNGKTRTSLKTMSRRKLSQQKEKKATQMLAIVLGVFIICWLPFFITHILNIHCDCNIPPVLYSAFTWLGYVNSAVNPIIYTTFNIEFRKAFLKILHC
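D2 cells co-treated with compound plus 50 nM dopamine (EC20) for 90 min at 37 deg C to detect potentiation. Beta-arrestin recruitment was read as enzyme-fragment luminescence after 1 h at ambient temperature. Full response was set by 57 uM dopamine.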
D2 ag-1 – D2 dopamine receptor (human) agonism | P14416 | HEK293 T-REx D2 cells, calcium flux agonist mode | activation, % at 2 µM | 340,000 compounds, 0.53% hits | AID 485358;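 active = activation over 3 SD above normal in the single-dose calcium agonist read, cut at about 30% in these data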
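Agonism scored from kinetic calcium signal (1 read/sec, 180 s) following compound pin transfer, after a 10 s baseline. Cells: HEK293 Trex line expressing inducible D2 receptor coupled to calcium, dye-loaded after overnight culture at 30 C.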
D2 ag-2 – agonists of human D2 dopamine receptor (beta-arrestin) | DiscoveRx PathHunter D2 beta-arrestin, luminescence, 90 min; 100% = 57 uM dopamine signal | P14416 | 360,000 compounds, 0.084% hits | activation, % (test concentration not listed); in the data active = activation above about 40%
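DiscoveRx PathHunter D2 beta-arrestin cells (2,100/well) attached overnight, then compound-stimulated 90 min at 37 C in HBSS/10 mM HEPES/0.1% Tween-20 buffer; beta-galactosidase complementation read by luminescence after 1 h at ambient temperature. Dopamine 57 uM final (EC100) as control.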
D2 antagonist – antagonizes the human D2 dopamine receptor; inhibition, % at 10 µM; AID 485344; HEK293 TREx D2 cells, calcium flux, dopamine EC80; 340,000 compounds, 2% hits; P14416; in the data active = inhibition above about 30%; inactive = below that, where a call was filed
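Dopamine at EC80 is the agonist stimulus; test compounds precede it by 180 s. Calcium flux read kinetically in a force-coupled, inducible HEK293 T-REx D2 cell line.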
D2 PAM-2 – D2 dopamine receptor (human) potentiation | P14416 | HEK293 T-REx D2, calcium flux, EC20 dopamine potentiation | potentiation, % at 10 µM | 340,000 compounds, 0.34% hits;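 active = potentiation over 3 SD above the plate norm, cut at about 30% in these data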
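Primary screen. Calcium kinetics in induced HEK293 T-REx D2 cells: compound pre-addition 180 s, EC20 dopamine, 180 s more.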
A number is an active result; – = inactive; ? = inconclusive; · = no result shown.

SMILES	D2 PAM-1	D2 ag-1	D2 ag-2	D2 antagonist	D2 PAM-2
COc1ccc(CCNC(=O)C2CCC(CNS(=O)(=O)c3ccc(C)cc3)CC2)cc1OC (stereo not drawn)	·	–	·	·	–
CCOC(=O)C1(CCc2ccccc2)CCN(Cc2cccc3nccnc23)CC1	–	–	–	65	–
CCCCOC(=O)C1[C@H]2C(=O)N(Cc3cccs3)C[C@]23C=C[C@H]1O3 (stereo partly drawn)	–	–	–	–	–
COc1ccc(NCc2nnc(SCC(=O)NCc3ccco3)n2-c2ccccc2OC)cc1	–	–	–	–	–
COCCCNc1nc2c(c(=O)n(C)c(=O)n2C)n1Cc1cccc(OC)c1	–	–	–	40	–
O=C(CSc1ccccn1)Nc1nonc1[N+](=O)[O-]	–	–	63	–	–
O=C(Nc1cccc(-c2nc3cc(Cl)ccc3o2)c1)c1ccc(F)cc1	·	–	·	·	–
CCC1C(=O)N=C(SCC(=O)Nc2cccc3ccccc23)NC1=O (stereo not drawn)	–	–	–	–	–
CN(C(=O)CSc1nnc(C(F)(F)F)n1C)c1c(N)n(Cc2ccccc2)c(=O)[nH]c1=O	–	·	–	·	·
O=C(CCCN1CCC(C(O)c2ccc(F)cc2)CC1)c1ccc(F)cc1 (stereo not drawn)	–	·	–	·	·
Cc1ccc(C2c3cccn3CCN2S(=O)(=O)c2ccc([N+](=O)[O-])cc2)cc1 (stereo not drawn)	·	–	·	·	–
CC(C)[C@H](NC(=O)c1ccco1)C(=O)Nc1ccc(OC(F)F)cc1	–	–	–	–	–
CC(=O)OCCn1c2nc(=O)[nH]c(=O)c-2nc2cc(C)c(C)cc21	–	112.4	–	–	–
COc1ccc(-n2nc([N+](=O)[O-])c(=NCCc3ccc(OC)c(OC)c3)n2O)cc1	137	–	?	–	–
COc1ccc(CCNC(=O)CCN2C(=O)C3CC=CCC3C2=O)cc1OC (stereo not drawn)	–	–	–	64.1	–
Cc1ccc(S(=O)(=O)n2cc(-c3ccccc3)c(N)n2)cc1	–	–	–	–	–
O=C(CNC(=O)c1cccs1)NCC(=O)OCc1ccc(F)cc1	–	–	–	–	35
COc1ccc(CC(=O)Nc2ccc(S(=O)(=O)Nc3nccs3)cc2)cc1	–	–	–	–	–
CC(=O)Nc1ccc(NC(=O)CSc2ccc3nnc(CCNC(=O)c4ccccc4)n3n2)cc1	–	–	–	–	–
O=C(Nc1cccc(C(F)(F)F)c1)c1ccc(F)c(S(=O)(=O)N2CCc3ccccc3C2)c1	·	–	·	·	·
C=CCN=C1S/C(=C\c2ccc(Cl)cc2)C(=O)N1CC=C	–	–	–	79.6	–
O=C(COc1ccc(Br)cc1)NCC1COc2ccccc2O1 (stereo not drawn)	–	–	–	33	–
CC(C)Oc1cccc(C(=O)Nc2ccccc2N2CCOCC2)c1	–	–	–	33	–
COc1cccc(OC(=O)CSc2nnc(-c3cccs3)o2)c1	·	–	·	·	–
O=C(COC(=O)CC1CC2CCC1C2)Nc1cc([N+](=O)[O-])ccc1F (stereo not drawn)	–	–	–	–	31.9
SMILES	D2 PAM-1	D2 ag-1	D2 ag-2	D2 antagonist	D2 PAM-2
Cc1ccc(/C=C2\CCC3=C2OC(N)=C(C#N)C3c2ccc(C)cc2)cc1 (stereo not drawn)	–	72	–	–	–
Cc1ccc(N2CC(c3nnc(Cc4ccc(Cl)cc4)o3)CC2=O)cc1 (stereo not drawn)	·	–	·	·	–
c1cnc2ccc(C(c3nnnn3C3CCCCC3)N3CCN(C4CCCCC4)CC3)cc2c1 (stereo not drawn)	–	·	–	·	·
COc1ccc(NS(=O)(=O)c2ccc(Oc3ncccn3)cc2)cc1	–	–	–	–	46
O=C(NCc1cccnc1)Nc1cccc(C(F)(F)F)c1	–	–	–	–	–
CC1CCN(CCCNC(=O)CCc2nnc3n(CCc4ccccc4)c(=O)c4ccccc4n23)CC1	–	–	–	61	–
S=C(NCC1CCCO1)Nc1ccc(Nc2ccccc2)cc1 (stereo not drawn)	–	–	–	40	–
O=C(Nc1ccccc1)N1CCc2ccccc21	–	–	–	–	–
Cc1cccc(N2C(=O)c3cccc4c(N)ccc(c34)C2=O)c1	–	117	–	–	–
Clc1cccc(-c2cc3nc4c(c(N5CCN(c6cnccn6)CC5)n3n2)CCCC4)c1	–	–	–	41	–
O=C(CCN1CCc2ccccc2C1)Nc1cccc(F)c1	–	–	–	60	·
